Shown are actives, neighbours in structure and some others; about 5.2% of the full set was active somewhere.
VDR inh: inhibitors of human vitamin D receptor; Potency, µM, most hits filed as inhibitors; VDR-SRC2-3 peptide fluorescence polarization, 2 h; hit rate 0.93% among 400,000; P11473
Target sequence (P11473 whole entry, looked up): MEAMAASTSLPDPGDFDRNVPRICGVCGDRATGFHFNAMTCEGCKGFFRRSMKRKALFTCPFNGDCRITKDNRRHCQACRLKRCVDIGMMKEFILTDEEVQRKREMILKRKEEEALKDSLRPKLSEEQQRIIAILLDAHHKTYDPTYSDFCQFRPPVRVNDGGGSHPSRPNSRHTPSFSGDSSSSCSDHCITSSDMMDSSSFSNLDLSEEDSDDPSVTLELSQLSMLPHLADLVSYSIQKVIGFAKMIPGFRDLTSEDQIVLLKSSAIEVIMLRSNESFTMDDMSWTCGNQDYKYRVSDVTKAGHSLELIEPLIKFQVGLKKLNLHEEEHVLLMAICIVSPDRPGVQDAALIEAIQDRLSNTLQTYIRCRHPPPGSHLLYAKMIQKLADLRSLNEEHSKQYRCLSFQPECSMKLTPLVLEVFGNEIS
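Fluorescence polarization assay of small-molecule disruption of VDR binding to coregulator peptide SRC2-3. Compounds and controls pin-transferred, then read after 2 h incubation at ambient room temperature.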
rTrxR1 inhibitor: rat TrxR1 inhibition; O89049; recombinant rTrxR1, NADPH fluorescence consumption, selenite substrate; Potency, µM (doses to about 114 µM), usual class: inhibitors; hit rate 1% among 390,000; AID 588453; note: nearly all actives have a fitted effect of over 65% in size
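Rat TrxR1 (90 nM in the dispensed reagent) was pre-reduced with 400 uM NADPH for 5 min at room temperature, then incubated with compound for 15 min. After 400 uM selenite was added, NADPH fluorescence (Ex 340/Em 450 nm) was followed for 8 min.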
Sfp PPTase inh: Sfp phosphopantetheinyl transferase inhibition; Q9F4F7; Biochemical Sfp PPTase activity, qHTS; Potency, µM, hits mostly inhibitors; hit rate 3.5% among 310,000;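 note: the enzyme is Sfp with the accession as filed and its product quenches rhodamine fluorescence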
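Step 1, compound plus 15 nM Sfp-PPTase, 15 min, room temperature. Step 2, add rhodamine-CoA (5 uM) and BHQ-2-YbbR (12.5 uM). Step 3, read 525/598 nm fluorescence at 0 and 30 min.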
PLK1 PBD inh: PLK1 (human) polo-box domain binding inhibition; AID 720504; hit rate 2.8% among 360,000; Potency, µM, most hits filed as inhibitors; Plk1 PBD binding of FITC phosphopeptide, fluorescence polarization; P53350; note: series mostly up to about 57 µM; nearly all actives have a fitted effect of over 65% in size
IDH1 R132H inh: inhibitors of human mutant IDH1 R132H | AID 602179 | Potency, µM (highest dose often 76.6 µM), hits mostly inhibitors | IDH1-R132H enzyme, NADPH consumption, diaphorase/resazurin fluorescence | hit rate 0.093% among 390,000; note: nearly all actives have a fitted effect of over 65% in size
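IDH1-R132H (0.5 ug/mL dispensed) in pH 7.5 Tris buffer was preincubated 30 min with compound, then given a substrate mix of 0.016 mM NADPH and 2 mM alpha-KG for 80 min at room temperature; remaining NADPH was read by diaphorase/resazurin fluorescence.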
TrxR1 substrate: substrates of rat thioredoxin reductase 1; O89049; purified TrxR1 substrate turnover, NADPH consumption readout; Potency, µM (highest dose often 114 µM); hit rate 0.01% among 390,000; AID 588456; note: nearly all actives have a fitted effect of over 50% in size
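Rat TrxR1, dispensed at 90 nM, was prereduced with 400 uM NADPH (final) for 5 min at ~22 deg C, then incubated with compound 15 min before 400 uM selenite. A first-read NADPH fluorescence drop versus no-compound background flagged substrates.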
Hits are given with their value; 0 = inactive; ? = inconclusive; - = no result given; ! = not confirmed by another sample; [ ] = remark or other dose. Calls come from the whole dose curve; as a rule, active = well fitted curve in the direction sought with a large enough effect; inconclusive = small, poorly fitted or top-dose-only effect, or another doubt; inactive = no such curve, though single readings can be large; an effect the other way counts as inactive or inconclusive.

SMILES	VDR inh	rTrxR1 inhibitor	Sfp PPTase inh	PLK1 PBD inh	IDH1 R132H inh	TrxR1 substrate
Cc1ccc(-n2c(N)c(C(=O)N3CCOCC3)sc2=S)cc1	89µM	0	0	15µM	0	0
CN(C)c1c(Cl)cc(/C=C/c2ccnc3ccccc23)cc1Br	-	0	-	-	-	0
COc1ccc(OC)c(CCNC(=O)c2cc3c(=O)n(C)c4ccccc4c3n2C)c1	0	0	-	-	0	0
O=[N+]([O-])c1ccc(-n2nnnc2-c2ccccc2)cc1	22µM	0	0	11µM	0	0
Nc1oc2ccccc2c1C(=O)Cc1ccccc1O[C@@H]1O[C@H](CO)[C@@H](O)[C@H](O)[C@H]1O	0	0	-	0	0	0
C[C@H](NC(=O)C1CC(=O)N(c2ccc(F)cc2)C1)C(=O)N1CCCCC1 (stereo partly drawn)	0	0	0	24µM	0	0
Cc1ccc(CN(C)C2CCN(C)CC2)cc1	0	0	0	23.8µM	0	0
CC(=O)c1cccc(NC(=O)C2Cc3c(-c4ccco4)ccnc3O2)c1 (stereo not drawn)	-	-	-	0	-	-
Cn1c(=O)c(=O)n(C)c2cc(N3CCCC3)c(NS(=O)(=O)c3ccc(Cl)cc3)cc21	0	35µM	0	0	0	0
CC1C(=O)N2CCCc3cc(NC(=O)C(=O)NCCc4ccccc4)cc1c32 (stereo not drawn)	0	0	-	0	0	0[11.4 µM]
CCOCCCn1c(=NC(=O)c2cccnc2)c(C(=O)OCC)cc2c(=O)n3ccccc3nc21	?	0[11.4 µM]	0	19µM!	0	0
O=C(CNCc1ccncc1)Nc1cc(S(=O)(=O)N2CCCCC2)ccc1Cl	0	0	45µM	0	0	0
Cc1ccc(NCCC(=O)c2cccs2)cc1Cl	0	?	0	0	0	0
COc1ccccc1-c1nn2c(-c3cc(C)[nH]n3)nnc2s1	0	0	-	-	-	0[0.0914 µM]
CC(C)(C)c1n[nH]c2c1CCCC2	0	0	0	26.7µM	0	0
Cc1ccc(C(=O)c2oc3ccccc3c2NC(=O)c2nc(S(C)(=O)=O)ncc2Cl)cc1F	0	0	-	-	0	0
Cc1cn(C)c(CC(=O)N2CCN(c3ccc(F)cc3)CC2)c1C(=O)O	0	0	-	-	0	0
CN(C)c1ccc(NC(N)=S)cc1	0	0	0	0	0	0
C=C1CC[C@H](O)C/C1=C/C=C1\CCC[C@]2(C)[C@@H]([C@H](C)CC[C@@H](O)C(C)(C)O)CC[C@@H]12	0	-	0	-	-	-
CC(C)(CO)Cc1cc(C(C)(C)C)c(O)c(C(C)(C)C)c1	0	?	0	0	0	?
Cc1cc(C)c(NC(=O)C2C(=O)Nc3ccccc3C(=O)N2C(C)(C)C)c(C)c1 (stereo not drawn)	-	-	-	0	-	-
CCN(C(=O)CSc1nc2ccccc2c(=O)n1-c1cccc(C)c1)C1CCS(=O)(=O)C1 (stereo not drawn)	0	0	0	27µM	0	0
COC(=O)c1[nH]c2cc(C)ccc2c1NC(=O)CN1CCN(C(=O)c2ccco2)CC1	0	?	50µM	0	0	0
Cc1c(OC(C)C(=O)O)ccc2c(-c3ccccc3)cc(=O)oc12 (stereo not drawn)	0	0	0	0	0	0
CC1CCCCC1NC(=O)/C(C#N)=C/c1ccc2c(c1)OCCO2 (stereo not drawn)	0	0	0	26.7µM	0	0
SMILES	VDR inh	rTrxR1 inhibitor	Sfp PPTase inh	PLK1 PBD inh	IDH1 R132H inh	TrxR1 substrate
COC(=O)C1=C(O)/C(=C\c2ccc(OCC(=O)Nc3ccccc3OC)cc2)N=C1C	?	0	0	21µM	0	0
C=CCN=c1sc(C(=O)OC)cc(=O)n1CC=C	?	?	0	30µM	0	0
CCOC(=O)c1c(-c2ccccc2)csc1NC(=O)c1ccc(S(=O)(=O)N2CC(C)OC(C)C2)cc1 (stereo not drawn)	0	0	0	0	0	0
O=c1c2ccccc2c(-c2n[nH]c(=S)o2)nn1Cc1ccccc1	0	?	79.4µM	?	0	0
COC1=C(N)C(=O)c2nc(-c3nc(C(=O)O)c(C)c(-c4ccc(OC)c(OC)c4O)c3N)ccc2C1=O	14.1µM	0	3.55µM	0	0	0
O=C(CCN1C(=O)C2C3CC(C(Br)C3Br)C2C1=O)OCC(=O)c1ccccc1 (stereo not drawn)	?	0	0	26.7µM	0	0
CCOC(=O)c1cc(S(=O)(=O)N2CCN(c3ccccc3OC)CC2)[nH]n1	0	0	-	-	0	0
COc1ccccc1-c1nc2ccccc2n(CC(C)C)c1=O	-	-	-	23.8µM	-	-
